The results in this text go back to PubChem BioAssay (NCATS).

SMILES strings stand for the structures. Values joined by “and” are separate entries in the source; they are usually repeats but may differ in a detail not shown here. Identical values can stand only once. Results filed as inconclusive are left out. Active and inactive are the calls of the source. Unless noted, how the calls were made is not given here.

A short description of assay [1]: qHTS profiling for inhibitors of Plasmodium falciparum (3D7) proliferation (AID 743322).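 Further: infected erythrocytes exposed to compound for 72 h before lysis; 100% = DMSO vehicle wells and 0% = 0.29 µM artemisinin.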 The following applies: P. falciparum 3D7 proliferation; at 28.7 µM (top of the series). Summed up:
(§1)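 Parasite DNA was quantified by SYBR Green I fluorescence (ex 485, em 535 nm) after overnight lysis in saponin/Triton buffer at room temperature. Cultures at 0.3% parasitemia and 2.5% hematocrit were first exposed to compound for 72 h at 37 C; signals were normalised to artemisinin (0.29 uM) and vehicle wells.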
(Quantitative high-throughput screening tests each substance at several concentrations.)

Assay [2] is described as follows: qHTS profiling for inhibitors of Plasmodium falciparum (DD2) proliferation (AID 743323). The note with it: lower = more inhibition; at 28.7 µM (top of the series). Summed up:
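Parasite DNA quantified by SYBR Green fluorescence (ex 485, em 535 nm) after saponin/Triton lysis and overnight dark incubation. Cultures: 0.3% parasitemia, 2.5% hematocrit, 72 h, 37 C; data scaled between DMSO and 0.29 uM artemisinin.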

Assay [3] in a line: qHTS profiling for inhibitors of Plasmodium falciparum (HB3) proliferation (AID 743324; active means well fitted curve in the direction sought with a large enough effect; an effect the other way counts as inactive or inconclusive;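 further: 100% = DMSO vehicle wells and 0% = artemisinin-treated control wells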). The note with it: Plasmodium falciparum HB3 blood-stage proliferation; at 28.7 µM (top of the series). Put shortly:
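SYBR Green fluorescence (485 ex/535 em) of lysed cultures, incubated overnight at room temperature in the dark, quantifies parasite DNA. Infected erythrocytes at 0.3% parasitemia and 2.5% hematocrit were exposed 72 h; values normalized to DMSO and 0.29 uM artemisinin controls.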

Assay [4] is described as follows: qHTS profiling of the MIPE4 collection as inhibitors of Plasmodium falciparum (3D7) proliferation (AID 743344).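 Further: scaled between DMSO vehicle wells and 0.29 µM artemisinin as full inhibition.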 The following applies: P. falciparum 3D7 in erythrocytes, SYBR Green DNA fluorescence, 72 h; at 28.5 µM (top of the series) unless noted. Summed up: as §1
Assay [5] is described as follows: qHTS profiling of the MIPE4 collection as inhibitors of Plasmodium falciparum (DD2) proliferation (AID 743345). The note with it: P. falciparum Dd2 in erythrocytes, SYBR Green DNA, 72 h; at 28.5 µM (top of the series) unless noted. Put shortly: as §1
Assay [6] can be described thus: qHTS profiling of the MIPE4 collection as inhibitors of Plasmodium falciparum (HB3) proliferation (AID 743347).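 Further: plate controls were DMSO vehicle wells for no effect and artemisinin wells for full effect.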 The following applies: P. falciparum HB3 in erythrocytes, SYBR Green DNA, 72 h; at 28.5 µM (top of the series) unless noted. Put shortly:
as §1

Assay [7] is described as follows: High-throughput drug toxicity screening in the BPDCN cell line Gen2.2 (AID 1224824).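 Further: cells exposed to compounds for 48 h before reading.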 The following applies: Gen2.2 BPDCN cells; at 45.8 µM (top of the series) unless noted. Summed up:
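Seed 500 exponentially growing Gen2.2 cells/well; add compounds by pin tool; incubate 48 h, 37 °C, 5% CO2; add CellTiter-Glo, 15 min RT; read luminescence. % activity vs DMSO (100%) and bortezomib (0%).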

Assay [8] can be described thus: High-throughput drug toxicity screening in the BPDCN cell line Cal-1 (AID 1224825). The following applies: Cal-1 BPDCN cell viability, qHTS; at 45.8 µM (top of the series) unless noted. Put shortly: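 CellTiter-Glo luminescence after 48 h compound exposure; percent activity scaled with DMSO as 100% and bortezomib (9.2 uM final) as 0%. Cal-1 cells seeded at 500/well in RPMI, 10% FBS, no phenol red.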

Assay [9] can be described thus: qHTS assay for measurement of the activity of small molecule inhibitors on Zika virus induced Caspase-3 activity in human iPSC derived neural progenitor cells (hNPCs) (AID 1224857; active means well fitted curve in the direction sought with a large enough effect; an effect the other way counts as inactive or inconclusive; further: nearly all actives have a fitted effect of over 65% in size; further: potency means the concentration at half of the fitted maximal effect). Summed up: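 Zika virus (2 FFU/cell) infection of human iPSC-derived NPCs, 6 h, following 1 h compound preincubation. Read-out: Caspase-Glo 3/7 luminescence.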
Assay [10] can be described thus: qHTS Screen of the MIPE 4.0 Collection Against Ewings Sarcoma (RDES) (AID 1259252; active means well fitted curve in the direction sought with a large enough effect; an effect the other way counts as inactive or inconclusive; further: potency means the concentration at half of the fitted maximal effect; nearly all actives have a fitted effect of over 35% in size). Summed up: (§2)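 Log-phase cells in RPMI with 5% FBS attached for 4 h, then received compounds as a titration for 48 h at 37C, 5% CO2. Viability was read by CellTiter-Glo luminescence and normalized to DMSO and no-cell wells.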
A short description of assay [11]: qHTS Screen of the MIPE 4.0 Collection Against Ewings Sarcoma (TC71) (AID 1259253; active means well fitted curve in the direction sought with a large enough effect; an effect the other way counts as inactive or inconclusive; further: potency means the concentration at half of the fitted maximal effect; nearly all actives have a fitted effect of over 40% in size). Put shortly:
as §2

A short description of assay [12]: qHTS Screen of the MIPE 4.0 Collection Against Ewings Sarcoma (EW8) (AID 1259255; active means well fitted curve in the direction sought with a large enough effect; an effect the other way counts as inactive or inconclusive; further: nearly all actives have a fitted effect of over 35% in size; further: potency means the concentration at half of the fitted maximal effect;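 on viability: 100% = DMSO-treated cells and 0% = medium-only wells without cells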). Put shortly: as §2
A short description of assay [13]: qHTS Screen of the MIPE 4.0 Collection Against Ewings Sarcoma (TC32) (AID 1259256; active means well fitted curve in the direction sought with a large enough effect; an effect the other way counts as inactive or inconclusive; further: potency means the concentration at half of the fitted maximal effect; nearly all actives have a fitted effect of over 45% in size). Summed up: as §2
Assay [14] is described as follows: Identifying Small Molecule Inhibitors of Pancreatic Cancer Stem Cells (Panc1, Spheroid) (AID 1259359; active means well fitted curve in the direction sought with a large enough effect; an effect the other way counts as inactive or inconclusive;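 further: potency means the concentration at half of the fitted maximal effect; compound exposure lasted 48 h before reading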). The following applies: Panc1 spheroid cancer stem cell viability. Summed up: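 Spheroids grown 14 days in stem cell media on nonadherent hydrogel before screening; cells attached 4 h, then compound exposure 48 h at 37C, 5% CO2. CellTiter-Glo luminescence normalized to DMSO (no inhibition) and no-cell wells (full inhibition).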

Assay [15] can be described thus: qHTS profiling of the MIPE4 collection as inhibitors of Plasmodium falciparum (DD2) proliferation (Rep 2) (AID 743346). The note with it: P. falciparum Dd2 in erythrocytes, SYBR Green DNA, 72 h; at 28.5 µM (top of the series) unless noted. Summed up:
as §1

Assay [16] in a line: Identifying Small Molecule Inhibitors of Pancreatic Cancer Stem Cells (A2780, Spheroid) (AID 1259357; active means well fitted curve in the direction sought with a large enough effect; an effect the other way counts as inactive or inconclusive;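 further: spheroids pre-formed over 14 days in stem cell medium on hydrogel; compound exposure lasted 48 h before the ATP luminescence read; 100% = DMSO treated cells and 0% = wells without cells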). The following applies: Potency: A2780 spheroid viability. Put shortly: (§3)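 Spheroids grown 14 days in stem cell media on hydrogel-coated nonadherent plates; 2D lines seeded directly. Compounds added after 4 h attachment, 48 h at 37C, 5% CO2; CellTiter-Glo luminescence normalized to DMSO (no inhibition) and no-cell wells (full inhibition).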

Assay [17] is described as follows: Identifying Small Molecule Inhibitors of Pancreatic Cancer Stem Cells (SN12C, Spheroid) (AID 1259360; active means well fitted curve in the direction sought with a large enough effect; an effect the other way counts as inactive or inconclusive;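 further: 100% = DMSO-treated cells and 0% = wells without cells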). The following applies: Potency: SN12C spheroid viability. Summed up:
as §3

Take `CC(=O)Nc1ccc([C@H](C)C(=O)Nc2ncc(C(C)C)s2)cc1`: the remaining parasite growth % (stronger effect = lower value) in assay [1] turned out to be 95.5%. Also, the activity, percent of control in [2] was found to be 101%. For the same compound, the remaining proliferation (% of control), lower = more inhibition in assay [3] stood at 93.4%. In addition, the parasite growth, % of DMSO control in [4] is 5.36%. The parasite growth remaining, % of DMSO control (lower = more inhibition) in assay [5] worked out at 104%. The growth, % of control in [6] is 2.84%. The cell viability, % of control (lower = more cytotoxic) in assay [7] is 7.33%. The viability (% of control) in assay [8] is 6.1%. Further, the Potency in assay [9] was 14.8 µM (active); in assay [10], 2.96 µM (active); in assay [11], 2.96 µM (active); in [12] it was 5.9 µM (active); in assay [13], 4.18 µM (active); in [14], 8.33 µM (active).
For `CC=C(C)C(=O)O[C@H]1C(C)=C[C@]23C(=O)[C@@H](C=C(CO)[C@@H](O)[C@]12O)[C@H]1[C@@H](C[C@H]3C)C1(C)C`, in assay [4], the parasite growth, % of DMSO control came out at 18.7%. Further, the parasite growth, % of control (lower = inhibition) in [15] was 28.1%. In assay [6], the growth, % of control stood at 21%. The cell viability, % of control (lower = more cytotoxic) in [7] came to 38.4%. Besides, the viability (% of control) in [8] was determined as 12.7%. Moreover, the Potency entry in [9] is “inactive”. For the same compound, in [11], the Potency is 8.33 µM (active).
`O=C(Nc1ccccc1-c1cn2c(CN3CCNCC3)csc2n1)c1cnc2ccccc2n1`: in [1], the remaining parasite growth % (stronger effect = lower value) is -2.01% and -0.108%. In addition, the activity, percent of control in assay [2] is -0.76% and -0.434%. Further, the remaining proliferation (% of control), lower = more inhibition in assay [3] was -2.58% and -1.42%. Besides, the parasite growth, % of DMSO control in assay [4] came to 5.22%. In addition, the parasite growth remaining, % of DMSO control (lower = more inhibition) in assay [5] was determined as 5.73%. Further, the parasite growth, % of control (lower = inhibition) in [15] was 12.5%. Also, the cell viability, % of control (lower = more cytotoxic) in assay [7] turned out to be 2.56%. In addition, the viability (% of control) in assay [8] is 1.48%. For the same compound, the Potency in assay [9] is 18.7 µM (active); in assay [11], 23.5 µM (active). In addition, in assay [16], the Potency result was “inactive”.
As for `CC=CC(=O)N(CC)c1ccccc1C`, the parasite growth, % of DMSO control in assay [4] is 92.3%. The parasite growth remaining, % of DMSO control (lower = more inhibition) in [5] came to 104%. Also, in [15], the parasite growth, % of control (lower = inhibition) amounted to 142%. For the same compound, the growth, % of control in [6] came to 99.4%. Also, the cell viability, % of control (lower = more cytotoxic) in [7] was 116%. In addition, the viability (% of control) in [8] was 35%. For the same compound, the Potency entry in assay [9] and in assay [12] was “inactive” each time.
For `OC[C@H]1O[C@@H](n2cnc3c2NC=NC[C@@H]3O)C[C@H]1O`, in assay [1], the remaining parasite growth % (stronger effect = lower value) came to 97.1%. Besides, the activity, percent of control in assay [2] was 106%. The remaining proliferation (% of control), lower = more inhibition in assay [3] came to 99.7%. Besides, in assay [4], the parasite growth, % of DMSO control is 81.4%. The parasite growth remaining, % of DMSO control (lower = more inhibition) in assay [5] is 92.5%. Besides, the parasite growth, % of control (lower = inhibition) in assay [15] worked out at 146%. In addition, in assay [6], the growth, % of control was 97.8%. Moreover, in assay [7], the cell viability, % of control (lower = more cytotoxic) amounted to 188%. For the same compound, the viability (% of control) in assay [8] was 109%. Besides, the Potency result in assay [9], in assay [16] and in [17] was “inactive” each time.
As to `CO[C@H]1C[C@@H]2CC[C@@H](C)[C@@](O)(O2)C(=O)C(=O)N2CCCC[C@@H]2C(=O)O[C@H]([C@H](C)C[C@@H]2CC[C@H](OCCO)[C@H](OC)C2)CC(=O)[C@H](C)C=C(C)[C@@H](O)[C@@H](OC)C(=O)[C@H](C)C[C@H](C)C=CC=CC=C1C`, the remaining parasite growth % (stronger effect = lower value) in assay [1] was -1.41%. The activity, percent of control in assay [2] is -0.639%. Further, the remaining proliferation (% of control), lower = more inhibition in [3] was -1.24%. This compound showed a parasite growth, % of DMSO control in assay [4] of 4.95%. Further, in [5], the parasite growth remaining, % of DMSO control (lower = more inhibition) was 7.69%. Besides, in [15], the parasite growth, % of control (lower = inhibition) worked out at 8.53%. The compound also displayed a growth, % of control in assay [6] of 3.94%. In addition, the cell viability, % of control (lower = more cytotoxic) in assay [7] was 10.1%. In [8], the viability (% of control) stood at 12.7%. The Potency result in assay [9] was “inactive”. Besides, in [14], the Potency is 26.4 µM (active).
For `NC(=O)[C@@H](CCC(F)(F)F)N(Cc1ccc(-c2ncon2)cc1F)S(=O)(=O)c1ccc(Cl)cc1`, in assay [4], the parasite growth, % of DMSO control worked out at 50.8%. The parasite growth remaining, % of DMSO control (lower = more inhibition) in assay [5] was 88.9%. For the same compound, the parasite growth, % of control (lower = inhibition) in assay [15] worked out at 54.6%. In addition, the growth, % of control in [6] stood at 73.5%. Further, the cell viability, % of control (lower = more cytotoxic) in assay [7] was 127%. Moreover, the viability (% of control) in [8] came to 93.2%. Besides, the Potency result in assay [9] is “inactive”. For the same compound, the Potency in assay [11] is 18.7 µM (active); in assay [13], 14.8 µM (active).
In turn, `O=C1NC(=O)C(=Cc2ccc3nccnc3c2)S1` had a parasite growth, % of DMSO control in assay [4] of 56.7% [at 9.64 µM]. In addition, the parasite growth remaining, % of DMSO control (lower = more inhibition) in assay [5] turned out to be 92.6% [at 9.64 µM]. Further, the parasite growth, % of control (lower = inhibition) in assay [15] came to 114% [at 9.64 µM]. Further, the cell viability, % of control (lower = more cytotoxic) in assay [7] is 31% [at 23.2 µM]. For the same compound, the viability (% of control) in assay [8] came to 44.1% [at 23.2 µM]. For the same compound, the Potency is 14.4 µM (active) in assay [9], 14.4 µM (active) in [10], 11.5 µM (active) in assay [11] and 9.11 µM (active) in assay [12].
